The source of these data is PubChem BioAssay (EPA / NIEHS).

The target of assay [1] is Estrogen receptor (Homo sapiens) (UniProt P03372). The assay can be described thus: CCTE_Deisenroth_AIME_384WELL_LUC_Active: CCTE's 384-well Estrogen Receptor Transactivation Assay with AIME metabolic competence (ERTA luciferase; metabolism positive), Deisenroth Lab (AID 2284030). In outline: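 In this metabolism-positive format, a 2-hour exposure to alginate-immobilized rat S9 precedes a 24 hour luciferase transactivation readout in VM7Luc4E2 cells. Dosing spans 10 concentrations from 0.002 to 200 uM.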
Estrogen receptor (Homo sapiens), sequence (P03372 whole entry, looked up): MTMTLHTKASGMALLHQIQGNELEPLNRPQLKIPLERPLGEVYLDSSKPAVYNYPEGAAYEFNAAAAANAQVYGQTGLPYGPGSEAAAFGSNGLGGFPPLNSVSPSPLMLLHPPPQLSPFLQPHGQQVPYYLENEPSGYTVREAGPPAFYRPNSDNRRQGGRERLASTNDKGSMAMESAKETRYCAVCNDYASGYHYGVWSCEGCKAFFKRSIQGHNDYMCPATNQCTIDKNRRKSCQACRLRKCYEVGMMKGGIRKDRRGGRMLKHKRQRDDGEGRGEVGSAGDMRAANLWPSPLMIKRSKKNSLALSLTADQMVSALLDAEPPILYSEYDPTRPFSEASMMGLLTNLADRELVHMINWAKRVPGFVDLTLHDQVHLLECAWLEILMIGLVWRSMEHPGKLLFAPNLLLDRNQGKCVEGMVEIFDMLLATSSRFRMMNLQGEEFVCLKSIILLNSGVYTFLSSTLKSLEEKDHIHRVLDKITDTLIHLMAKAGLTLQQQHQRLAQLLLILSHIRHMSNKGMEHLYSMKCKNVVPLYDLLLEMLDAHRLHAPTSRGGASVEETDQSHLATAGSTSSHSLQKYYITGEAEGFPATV

Assay [2] can be described thus: CCTE_Deisenroth_AIME_384WELL_CTox_Active: Cytotoxicity Assessment (CTOX) in CCTE's 384-well Estrogen Receptor Transactivation Assay with AIME metabolic competence (metabolism positive), Deisenroth Lab (AID 2284037).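 Also: chemicals first conditioned 2 h by alginate-bound induced rat liver S9 before cells; activity means signal loss indicating cell death.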 The essentials:
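Chemicals pre-incubated 2 hours with alginate-immobilised phenobarbital/beta-naphthoflavone-induced male Sprague Dawley rat liver S9, then conditioned medium applied 24 hour to VM7Luc4E2 cells. Viability by fluorogenic protease substrate; 10-point series 0.002 - 200 uM.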

Assay [3] concerns the target Estrogen receptor (Homo sapiens) (UniProt P03372). The assay can be described thus: CCTE_Deisenroth_AIME_384WELL_LUC_Inactive: CCTE's 384-well Estrogen Receptor Transactivation Assay without AIME metabolic competence (ERTA luciferase; metabolism negative), Deisenroth Lab (AID 2284038).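 Also: VM7Luc4E2 breast cells given medium preincubated 2 h with S9-free microspheres; hits raise estrogen receptor luciferase signal so potencies reflect agonists.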 In outline: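 Chemicals (10-point series, 0.002 - 200 uM) were incubated 2 hours with alginate-water microsphere lids lacking S9, then the conditioned medium was transferred to VM7Luc4E2 breast cells for 24 hour. Luciferase induction was read by bioluminescence, fitted upward relative to 17beta-estradiol.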

A short description of assay [4]: CCTE_Deisenroth_AIME_384WELL_CTox_Inactive: Cytotoxicity Assessment (CTOX) in CCTE's 384-well Estrogen Receptor Transactivation Assay without AIME metabolic competence (metabolism negative), Deisenroth Lab (AID 2284039).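 Also: cell viability via live-cell protease substrate cleaved to fluorescent probe; cells exposed 24 h to medium preincubated 2 h with alginate-water beads without S9; loss of fluorescence signal means loss of viability.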 In outline:
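Fluorescent protease-substrate viability readout after 24 h exposure of VM7Luc4E2 cells to conditioned medium. Chemicals (0.002–200 uM) first sat 2 h over alginate-water beads, no S9. Data fitted bidirectionally, loss of signal meaning viability loss.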

Assay [5] concerns the target Estrogen receptor (Homo sapiens) (UniProt P03372). The assay can be described thus: CCTE_Deisenroth_AIME_384WELL_LUC_Shift: CCTE's 384-well Estrogen Receptor Transactivation Assay with AIME metabolic competence data shift (ERTA luciferase; difference in metabolism positive and negative), Deisenroth Lab (AID 2284041; active = hit-call score of the fitted dose curve at least 0.9, where 1 is the maximum; inactive = score below 0.9;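 also: shift is response with S9 minus without S9 so positive means metabolism raised ER signal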). The essentials: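 Chemicals (0.002–200 uM, 10 points) pre-incubated 2 h with alginate-encapsulated induced male Sprague Dawley rat liver S9 or S9-free, then medium applied 24 h to VM7Luc4E2 cells; luciferase. Endpoint is per-concentration difference, S9-positive minus negative.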

Assay [6] is described as follows: CCTE_Shafer_MEA_acute_network_burst_percentage: CCTE's Neural Acute Assay for Percentage of Network Bursts, Shafer Lab (AID 2284022; active = hit-call score of the fitted dose curve at least 0.9, where 1 is the maximum; inactive = score below 0.9;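 also: curves fitted for loss so actives lower network burst percentage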;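 as to outcome: rat primary cortical neuron networks on multiwell MEA recorded 40 min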). The essentials:
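Cortical neurons from rat were grown over microelectrode arrays and used on day 13 or 15 in vitro. Wells with at least 10 active electrodes received test chemical at 0.03-40 uM. Activity during 40 min of exposure was compared with the preceding 40-min baseline.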

Assay [7] can be described thus: CCTE_Shafer_MEA_acute_cross_correlation_area: CCTE's Neural Acute Assay for Area of Cross Correlation, Shafer Lab (AID 2284024; active = hit-call score of the fitted dose curve at least 0.9, where 1 is the maximum; inactive = score below 0.9;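 also: rat primary cortical neuron networks on 48-well MEA at DIV 13 or 15 with 40 min exposure; area under pooled inter-electrode spike cross-correlation near zero lag as percent change from own baseline; curves fitted for loss of cross-correlation area so actives lower synchrony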). In outline: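 Acute exposure of mature rat cortical networks (day 13 or 15 post-plating) to 0.03-40 uM compound. Spontaneous spiking on MEA, 40 min pre- and post-dose at 37 C.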
Assay [8] is described as follows: CCTE_Shafer_MEA_dev_active_electrodes_number: CCTE's Neural Network Formation Assay for Number of Active Electrodes, Shafer Lab (AID 2284040).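 As to AC50: potency for loss of active electrodes versus DMSO so lower counts are hits.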 In outline: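 Rat cortical primary cultures, 1.5 x 10^5 cells/well, PEI-coated MEA, laminin drop. Continuous exposure DIV 0–12; full media/compound change DIV 5, 9. Readout: electrodes with mean firing ≥5 spikes/min; AUC across days; loss vs DMSO.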

Assay [9] in a line: CCTE_Shafer_MEA_dev_bursting_electrodes_number: CCTE's Neural Network Formation Assay for Number of Bursting Electrodes, Shafer Lab (AID 2284043).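 As to AC50: potency is for loss of bursting electrodes relative to DMSO.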 The essentials:
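Primary rat cortical neurons plated on 16-electrode MEA wells, exposed from day 0 with compound renewed at DIV 5 and 9. Electrodes bursting ≥1 burst per 2 min counted on days 5, 7, 9 and 12; trapezoidal AUC across days, fitted for loss versus DMSO.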

Assay [10] is described as follows: CCTE_Shafer_MEA_dev_per_burst_interspike_interval: CCTE's Neural Network Formation Assay for Burst Interspike Interval, Shafer Lab (AID 2284044; active = hit-call score of the fitted dose curve at least 0.9, where 1 is the maximum; inactive = score below 0.9;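 also: mean spike spacing inside bursts as AUC over recordings on days 5 7 9 12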;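 as to AC50: potency for a decrease of within-burst interspike interval below DMSO level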). The essentials: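 Developmental network-formation MEA in primary rat cortical cultures with exposure spanning days 0–12. Within-burst ISI is averaged per well and integrated across recording days by area under the curve, with DMSO as negative control baseline.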

Molecules are shown by their SMILES. Records with an inconclusive call do not appear. Calls of active or inactive are those of the source. The calls were made as follows, unless noted: active = hit-call score of the fitted dose curve at least 0.9, where 1 is the maximum; inconclusive = response in the unintended direction; inactive = score below 0.9.

In the case of `COc1cc([N+](=O)[O-])ccc1N`, the outcome in assay [1], in assay [3] and in assay [5] was inactive. Moreover, the AC50 was 118000 nM (active) in assay [2] and 100000 nM (active) in assay [4].

As to `Oc1c(Cl)cc(Cl)cc1Sc1cc(Cl)cc(Cl)c1O`, the half-maximal activity concentration (AC50) in assay [6] is 7490 nM (active). For the same compound, the compound was called inactive in assay [7].

As for `CC(O)COc1ccccc1` (stereo not drawn), the compound was called inactive in [2] and in assay [4].

`O=C(CCCN1CCC(O)(c2ccc(Cl)cc2)CC1)c1ccc(F)cc1`: the outcome in [6] and in [7] was inactive. Further, the concentration at half-maximal activity (AC50) in assay [8] was 2330 nM (active); in assay [9], 1650 nM (active); in assay [10], 1780 nM (active).

As to `CCCCc1oc2ccccc2c1C(=O)c1cc(I)c(OCCN(CC)CC)c(I)c1`, the outcome in assay [6] and in assay [7] was inactive.

As for `Cc1[nH]nc2c1N=C(c1ccccc1Cl)c1cc([N+](=O)[O-])ccc1N2`, the concentration at half-maximal activity (AC50) in [2] was 159000 nM (active); in [4], 138000 nM (active).

As for `CCC(C)c1ccccc1O` (stereo not drawn), the half-maximal activity concentration (AC50) is 5000 nM (active) in assay [6] and 0.93 nM (active) in assay [4]. Moreover, the compound was classed as inactive in [7] and in [2].

On to `OCC(CO)(CBr)CBr`, for which the outcome in assay [6], in assay [7] and in [2] was inactive.

On to `COC(=O)C(F)(F)C(F)(F)C(F)(F)F`, for which the outcome in assay [8], in [9] and in [10] was inactive.

As to `O=P(O)(O)CCC(F)(F)C(F)(F)C(F)(F)C(F)(F)C(F)(F)C(F)(F)C(F)(F)C(F)(F)F`, the AC50 in assay [8] is 4180 nM (active); in [9], 2390 nM (active). Moreover, in assay [10], the compound was classed as inactive.

For `O=C(O)CCC(F)(F)C(F)(F)C(F)(F)C(F)(F)C(F)(F)F`, the outcome in assay [9] and in [10] was inactive.

Take `CC(C)c1c(C(=O)Nc2ccccc2)c(-c2ccccc2)c(-c2ccc(F)cc2)n1CC[C@@H](O)C[C@@H](O)CC(=O)O`: the AC50 is 9.81 nM (active) in [8], 9.22 nM (active) in [9] and 25.5 nM (active) in assay [10].

`O=C(O)C(F)(F)OC(F)(F)C(F)(F)OC(F)(F)C(F)(F)OC(F)(F)C(F)(F)C(F)(F)C(F)(F)F`: the result in assay [8] and in assay [10] was inactive.

What is called AC50 is the concentration at which the activity in the assay is half-maximal.
